The text below walks through data of PubChem BioAssay (NCI).

Holding throughout (experiment): NCI-60 one-dose screen, 48 h (100 = growth as untreated, 0 = no growth, -100 = all killed)
Common to all, as to settings: 10 µM unless noted

In assay [1] the test system is DU-145 prostate.
Assay [2] concerns K-562 leukemia.
The subject of assay [3] is MALME-3M melanoma.
The test system of assay [4] is MDA-MB-231 breast.
In assay [5] the test system is RXF 393 renal.
Assay [6] relates to SF-268 CNS.
Assay [7] relates to SF-295 CNS.
Assay [8] has as its system SF-539 CNS.
Assay [9] relates to UACC-257 melanoma.
Assay [10] deals with M14 melanoma.

Where “and” joins values, the source holds several entries; their conditions need not be identical. Equal entries are not always repeated. This is part of a sample that, as a whole, favours compounds with a hit. Of some 83,000 tested, about 20% had one in any assay.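 Treatment: one concentration, 48 hours, 96-well format. Scoring: percent growth, with anything below 10 considered active.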 Unmarked numbers belong to inactive results. Calls of active or inactive are those of the source.

Consider `CC[C@H](C)[C@H](NC(=O)[C@H]1CCCCN1C)C(=O)N(C)[C@H](C[C@@H](OC(C)=O)c1nc(C(=O)N[C@@H](Cc2ccccc2)C[C@H](C)C(=O)O)cs1)C(C)C`, for which the growth in [1] was 4.56% (active); in assay [2], 7.63% (active); in [3], 55.2%; in assay [4] it was 28.2%; in assay [5], 35.3%; in [6] it was 34.2%. Also, the growth in assay [7] was 8.04% (active); in [8], -10.5% (active); in [9], 49.3%; in [10], 8.87% (active).
For the compound `CCOC(=O)c1cncn1C(C)c1ccccc1` (stereo not given), the growth in [1] was 120%; in assay [2] it was 96.7%; in [3], 109%; in assay [4], 112%; in [5], 103%; in assay [6], 113%. The growth in [7] was 104%; in assay [8], 107%; in assay [9], 103%; in assay [10] it was 103%.
`O=C1CCCCC1CN1CCCCC1` (stereo not given): the growth in assay [1] is 100%; in assay [2], 119%; in assay [3], 86.2%; in assay [4], 116%; in assay [5], 121%; in [6], 97.7%. The growth was 97.2% in assay [7], 97% in [8], 96.2% in [9] and 109% in [10].
Take `O=[N+]([O-])c1ccc(OCc2ccc(S(=O)(=O)F)c(Cl)c2)c(Cl)c1`: the growth in assay [1] is 118%; in [2] it was 99%; in [3] it was 98.6%; in [4], 85.9%; in assay [5], 114%; in assay [6] it was 95.8%. Further, the growth is 106% in assay [7], 93.6% in assay [8], 118% in [9] and 96.9% in [10].
Consider `CCOP(=O)(OCC)C(=O)N(CC)CC`, for which the growth in assay [1] is 107%; in assay [2], 121%; in [3] it was 108%; in assay [4], 99.8%; in assay [5] it was 101%; in [6], 101%. Further, the growth in assay [7] is 98.8%; in assay [8] it was 113%; in assay [9] it was 88.4%; in [10] it was 101%.
For the compound `Cn1cc(C(=O)C[n+]2ccccc2)c2ccccc21`, the growth in [1] was 109%; in assay [2] it was 106%; in [3] it was 96.7%; in assay [4], 100%; in assay [5] it was 99.6%; in assay [6], 94.7%. The growth in assay [7] is 102%; in [8] it was 89.6%; in [9] it was 111%; in [10], 99.2%.
As to `C[C@]12CCC(=O)C[C@@H]1CC[C@@H]1[C@@H]2CC[C@]2(C)[C@@H](OC(=O)N(CCCl)N=O)CC[C@@H]12`, the growth is -53.4% (active) in assay [1]; 10.7% in assay [2]; 57.2% in [3]; 69.6% in assay [4]; 32.7% in assay [5]; 12.7% in assay [6]. Also, the growth is -29.6% (active) in [7], -28.5% (active) in assay [8], 57.5% in assay [9] and 17.7% in [10].
Consider `N[C@@H](CCC(=O)CCl)C(=O)O`, for which the growth in assay [1] is 105% [20 µM]; in assay [2], 82.9% [20 µM]; in assay [3] it was 92.5% [20 µM]; in assay [4] it was 92.2% [20 µM]; in [5], 112% [20 µM]; in assay [6], 98.4% [20 µM]. Further, the growth was 98.9% [20 µM] in [7], 104% [20 µM] in [8], 99.9% [20 µM] in assay [9] and 95.9% [20 µM] in [10].
As for `CC[C@H](C)[C@H]1O[C@]2(C=C[C@@H]1C)C[C@@H]1C[C@@H](C/C=C(\C)[C@@H](O[C@H]3C[C@H](OC)[C@@H](O[C@H]4C[C@H](OC)[C@@H](NC)[C@H](C)O4)[C@H](C)O3)[C@@H](C)/C=C/C=C3\CO[C@@H]4[C@H](O)C(C)=C[C@@H](C(=O)O1)[C@]34O)O2`, the growth in assay [1] was -85.2% (active); in assay [2] it was -41.4% (active); in assay [3], -67.2% (active); in assay [4], -71.9% (active); in assay [5], -88.4% (active); in assay [6], -56% (active). Moreover, the growth is -65.6% (active) in assay [7], -79.7% (active) in assay [8], -56.7% (active) in [9] and -68.6% (active) in assay [10].
On to `CC[C@H](C)[C@H](NC(=O)[C@H]1CCCCN1C)C(=O)N(C)[C@H](CCc1nc(C(=O)N[C@@H](Cc2ccccc2)C[C@H](C)C(=O)O)cs1)C(C)C`, for which the growth was 9.58% (active) in assay [1]; 6.62% (active) in assay [2]; 78.4% in [3]; 11.2% in assay [4]; 31.8% in assay [5]; 20.9% in [6]. For the same compound, the growth in [7] is -1.24% (active); in assay [8], -12.9% (active); in assay [9] it was 53.4%; in [10] it was 4.31% (active).
Regarding `CC[C@H](CC[C@@H](C)[C@H]1CC[C@H]2[C@@H]3CC[C@H]4C[C@]5(CC[C@]4(C)[C@H]3CC[C@]12C)OO[C@](C)(C(F)(F)F)O5)C(C)C`, the growth was 97.2% in assay [1]; 93.9% in assay [2]; 86% in assay [3]; 94.5% in [4]; 106% in assay [5]; 87.4% in [6]. Further, the growth in assay [7] was 94.6%; in assay [8], 97.8%; in assay [9], 95.3%; in [10], 97.1%.
`Oc1ccccc1C=NCCN=Cc1ccccc1O`: the growth was 108% in [1]; 112% in [2]; 113% in [3]; 101% in [4]; 109% in assay [5]; 97% in assay [6]. Moreover, the growth is 101% in [7], 106% in assay [8], 96.4% in assay [9] and 102% in assay [10].
On to `Oc1ccccc1C=NCCN=Cc1ccccc1O.[Fe]`, for which the growth in assay [1] was 104%; in [2], 85.3%; in assay [3], 69.7%; in assay [4], 34.9%; in assay [5], 98.8%; in [6], 97.4%. Besides, the growth in [7] was 85%; in [8], 88.8%; in assay [9], 46.9%; in [10], 93.9%.
As for `O=C(CBr)OCCOC(=O)CBr`, the growth is 84.2% in [1]; 62.5% in assay [2]; 76.3% in assay [3]; 80.6% in [4]; -7.57% (active) in assay [5]; 89.9% in assay [6]. For the same compound, the growth in assay [7] was 104%; in assay [8], 112%; in [9], 83.1%; in assay [10], 81%.
Take `Cn1cc(-c2csc(-c3cn(CCCCN4CCOCC4)c4ccc(F)cc34)n2)c2cccnc21`: the growth in [1] was 100%; in assay [2] it was -49.7% (active); in assay [3], -60.3% (active); in [4] it was 35.2%; in assay [5], 16.3%; in assay [6], 63%. Further, the growth in [7] was 50.8%; in assay [8] it was 69.7%; in [9], -45.1% (active); in assay [10], -53.9% (active).
Take `COC1C(O)CC(OC2CC(Oc3cc4cc5c(c(O)c4c(O)c3C)C(=O)[C@@H](OC3CC(OC4CC(OC6CC(C)(O)C(OC(C)=O)C(C)O6)C(O)C(C)O4)C(O)C(C)O3)[C@H]([C@H](OC)C(=O)[C@@H](O)[C@@H](C)O)C5)OC(C)C2OC(C)=O)OC1C` (stereo not given in full): the growth was -18.3% (active) in [1]; -14.9% (active) in [2]; -91.6% (active) in [3]; -8.36% (active) in assay [4]; -49.6% (active) in assay [5]; -10.5% (active) in assay [6]. The growth in [7] is -16.2% (active); in assay [8] it was -73.9% (active); in assay [9], -31.7% (active); in [10], -86.3% (active).
On to `Cc1cc(NC(=O)NCCCOc2ccc(N3C(N)=NC(N)=NC3(C)C)cc2Cl)ccc1S(=O)(=O)F`, for which the growth in assay [1] was 33.6%; in assay [2], 25.1%; in assay [3], 55.6%; in [4] it was 71.7%; in [5] it was 48.6%; in assay [6], 32.7%. The growth in [7] is 30.4%; in assay [8], 17.5%; in assay [9], 25.9%; in [10], 41%.
Turning to `C[C@]12CC[C@H]3[C@@H](C[C@@H]4SC(Nc5ccccc5)=N[C@@]45C/C(=N/O)CC[C@]35C)[C@@H]1CCC2=O`, the growth in assay [1] is 29.8%; in assay [2], 12.5%; in assay [3], 83.8%; in [4], 78.2%; in assay [5] it was 28.8%; in assay [6], 57.7%. The growth in [7] was 55.7%; in assay [8], 44.2%; in assay [9], 99.9%; in [10], 68.5%.
Regarding `CCOP(=O)(NC)OCC`, the growth in assay [1] was 112%; in assay [2], 120%; in assay [3], 121%; in [4], 104%; in assay [5], 118%; in [6] it was 98.7%. For the same compound, the growth in assay [7] is 129%; in assay [8], 101%; in [9] it was 121%; in assay [10], 94.8%.
As for `CC(=O)Cc1ccc2c(c1)OCO2`, the growth in [1] was 111%; in [2], 116%; in [3], 116%; in assay [4] it was 89.1%; in [5], 115%; in assay [6], 98.3%. The growth in [7] was 109%; in [8], 95.4%; in [9] it was 104%; in [10], 105%.
For the compound `CC[C@H](C)[C@H](NC(=O)c1cnccn1)C(=O)N(C)[C@H](C[C@@H](OC(C)=O)c1nc(C(=O)N[C@@H](Cc2ccccc2)C[C@H](C)C(=O)OC)cs1)C(C)C`, the growth in assay [1] was 6.92% (active); in [2], 5.13% (active); in [3], 69.6%; in assay [4], -4.71% (active); in [5], 17.4%; in assay [6], 19.4%. The growth in assay [7] was -5.89% (active); in assay [8], -21.9% (active); in assay [9], 44.3%; in [10] it was -5.51% (active).
Regarding `CCCCCCCCCCCCCCCC[n+]1ccccc1`, the growth in assay [1] was -74.4% (active) and -12.9% (active); in assay [2] it was -44.3% (active) and 0.871% (active); in assay [3], -56.5% (active) and -38% (active); in assay [4] it was -40.7% (active) and -32.7% (active); in [5], -86.7% (active); in [6], -58.9% (active) and -32.7% (active). In addition, the growth in assay [7] is -69.1% (active) and -56.5% (active); in assay [8], -70.3% (active) and -27.4% (active); in [9], -52.2% (active) and -26.1% (active); in assay [10], -49% (active) and -77.5% (active).
Consider `CC(C)COC(=O)Cc1ccccc1`, for which the growth is 115% in [1]; 109% in assay [2]; 94.4% in [3]; 120% in [4]; 102% in [5]; 104% in [6]. The growth is 111% in assay [7], 97.5% in assay [8], 104% in [9] and 103% in assay [10].
